In PubChem BioAssay (EPA / NIEHS):
Calls of active or inactive are those of the source. Rule for the calls: active = hit-call score of the fitted dose curve at least 0.9, where 1 is the maximum; inactive = score below 0.9.

experiment: ATG_NF_kB_CIS: Attagene CIS-FACTORIAL HepG2 Assay for human Nuclear Factor Kappa B (NF-kB) (AID 2282991); details: HepG2 Attagene cis-factorial NF-kB reporter mRNA; actives raise or lower the signal
Description: ATG_CIS is a cell-based, multiplexed-readout assay that uses HepG2, a human liver cell line, with measurements taken at 24 hours after chemical dosing in a 24-well plate.ATG_NF_kB_CIS is one of 52 assay component(s) measured or calculated from the ATG_CIS assay. It is designed to make measurements of mRNA induction, a form of inducible reporter, as detected with fluorescence intensity signals by Reverse transcription polymerase chain reaction (RT-PCR) and Capillary electrophoresis technology.Data from the assay component ATG_NF_kB_CIS was analyzed into 1 assay endpoint. This assay endpoint, ATG_NF_kB_CIS, was analyzed with bidirectional fitting relative to DMSO as the negative control and baseline of activity. Using a type of inducible reporter, measures of mRNA for gain or loss-of-signal activity can be used to understand the reporter gene at the transcription factor-level as they relate to the gene NFKB1. Furthermore, this assay endpoint can be referred to as a primary readout, because this assay has produced multiple assay endpoints where this one serves a reporter gene function. To generalize the intended target to other relatable targets, this assay endpoint is annotated to the dna binding intended target family, where the subfamily is NF-kappa B.
Human liver HepG2 cells are transiently transfected with multiple reporter transcription units (MRTUs) in 6-well plates using FuGene 6 reagent (Roche; 3 ml FuGene/1 mg DNA). The MRTU constructs are regulated by a cis-regulating element (promoter). […] A major difference between the CIS and TRANS system is that in CIS activities of endogenous TFs are measured, whereas the TRANS assay evaluates changes in activities of exogenous, chimeric NR-Gal4 proteins. […] At the end of 24 hour incubation, total RNA was isolated using TriZol reagent (Invitrogen). The isolated RNA is then reverse-transcribed using oligo(dT) primer and Mo-MLV reverse transcriptase (Invitrogen) with DNAse I (Ambion) treatment for 30 min. The one-tenth of the produced cDNA was amplified by PCR using Taq DNA polymerase (Invitrogen) and two reporter sequence-specific primers. The PCR products were fluorescently labeled by primer extension with 6-arboxyfluorescein (6-FAM) 5'-labeled reporter sequence-specific primer (2 min at 95 C, 20 s at 68 C and 10 min at 72 C) and these products were digested with 5U of HpaI (New England Biolabs) for 2h at 37 C. The fragments were purified using Qiaquick PCR columns (Qiagen), analyzed on an ABI 3130xL genetic analyzer (Applied Biosystems) with peak positions identified by using a set of X-rhodamine (ROX)-labeled MapMarker1000 molecular weight standards (BioVentures). The raw capillary electrophoresis data was processed using Attagraph software (Attagene).

| Structure (SMILES) | outcome | AC50 |
| --- | --- | --- |
| C[C@](N)(Cc1ccc(O)c(O)c1)C(=O)O | inactive |  |
| COCCOc1cc2cc(C(=O)NC3CCN(C(C)C)CC3)n(CC(=O)Nc3ccc(Cl)cn3)c2cn1 |  | 180 µM (active) |
| CC(C)(O)c1coc(S(=O)(=O)NC(=O)Nc2c3c(cc4c2CCC4)CCC3)c1 | inactive |  |
| Fc1ccccc1[C@@H](F)COC1CCC(Nc2ncnc3[nH]ncc23)CC1 (stereo not given in full) | inactive |  |
| CN(C)c1ccc(Cc2ccc(N(C)C)cc2)cc1 |  | 37.9 µM (active) |
| CCOC(=O)COc1ccc2c(c1)CC(NCC(O)c1cccc(Cl)c1)CC2 (stereo not given) | inactive |  |
| O=c1n(CC2CO2)c(=O)n(CC2CO2)c(=O)n1CC1CO1 (stereo not given) |  | 31.7 µM (active) |
| Cc1ccc(O)cc1 | inactive |  |
| COc1ccc(-n2nc(C(F)F)cc2-c2ccc(S(C)=O)cc2)cc1 (stereo not given) | inactive |  |
| CCCCCCCCCCCCc1ccccc1 | inactive |  |
| CCOCCO | inactive |  |
| CCCCCCCCCCCCCCCO | inactive |  |
| O=c1[nH]c2ccc(S(=O)CCN3CCC(Cc4ccc(F)cc4)CC3)cc2o1 (stereo not given) |  | 76.2 µM (active) |
| O=C(O)c1cccc(N(Cc2cccnc2)c2ccc(OC(F)F)c(OC(F)F)c2)c1 |  | 27.7 µM (active) |
| COC(=O)c1c(Cl)c(Cl)c(C(=O)OC)c(Cl)c1Cl | inactive |  |
| CNS(=O)(=O)c1cc(C(=O)N2CCC(CCN3C4CCC3CC(n3c(C)nc5ccccc53)C4)(c3cccc(F)c3)CC2)c(Cl)cc1F (stereo not given) |  | 5.18 µM (active) |
| Clc1nc(Cl)c(Cl)c(Cl)c1Cl | inactive |  |
| O=P(OC(CCl)CCl)(OC(CCl)CCl)OC(CCl)CCl | inactive |  |
| COC(=O)c1ccccc1O | inactive |  |
| COc1ccc(/C=C/S(=O)(=O)NC(=O)c2ccc(C)cc2Cl)cc1 | inactive |  |

| Structure (SMILES) | outcome | AC50 |
| --- | --- | --- |
| CC[C@H](C)C(=O)O[C@H]1C[C@@H](C)C=C2C=C[C@H](C)[C@H](CC[C@@H]3C[C@@H](O)CC(=O)O3)[C@H]21 | inactive |  |
| O=C(O)c1cccc(Oc2ccccc2)c1 | inactive |  |
| O=C(OC[C@H]1O[C@@H](OC(=O)c2cc(O)c(O)c(OC(=O)c3cc(O)c(O)c(O)c3)c2)[C@H](OC(=O)c2cc(O)c(O)c(OC(=O)c3cc(O)c(O)c(O)c3)c2)[C@@H](OC(=O)c2cc(O)c(O)c(OC(=O)c3cc(O)c(O)c(O)c3)c2)[C@@H]1OC(=O)c1cc(O)c(O)c(OC(=O)c2cc(O)c(O)c(O)c2)c1)c1cc(O)c(O)c(OC(=O)c2cc(O)c(O)c(O)c2)c1 | inactive |  |
| CC[C@H]1CC[C@H](NCc2cc3c(cc2OC)[C@H]2C[C@H]2C(=O)N3C)[C@H](c2ccccc2)N1 |  | 45.2 µM (active) |
| C=CCCCCCCCCC(=O)O | inactive |  |
| CCOc1cccc(-n2cc(C(=O)N3CCN(c4cc(C(=O)O)c5ccccc5c4)CC3)nc2-c2ccc(C)cc2)c1 | inactive |  |
| Cc1c(-c2cccnc2)c2ccccc2n1CCCCC(=O)O |  | 100 µM (active) |
| CC[C@H]1OC(=O)[C@H](C)[C@@H](O[C@H]2C[C@@](C)(OC)[C@@H](O)[C@H](C)O2)[C@H](C)[C@@H](O[C@@H]2O[C@H](C)C[C@H](N(C)C)[C@H]2O)[C@](C)(O)C[C@@H](C)C(=O)[C@H](C)[C@@H](O)[C@]1(C)O | inactive |  |
| O=C(O)CCN(C1(C(=O)NO)CCCC1)S(=O)(=O)c1ccc(Oc2ccc(F)cc2)cc1 | inactive |  |
| CC(O)CN(CCN(CC(C)O)CC(C)O)CC(C)O (stereo not given) | inactive |  |
| CCNc1ccccc1 | inactive |  |
| O=C(CCCCCCCCc1cccnc1)N1CCC(C=C(c2ccccc2)c2ccccc2)CC1 | inactive |  |
| CCn1nc(Cc2ccccc2)cc1C1CCN(C[C@H]2C[C@H](N(C)[C@@H](C(=O)O)C(C)C)C[C@@H]2c2cccc(F)c2)CC1 |  | 38.2 µM (active) |
| CCOC(=O)CC(CC(=O)OCC)(OC(C)=O)C(=O)OCC | inactive |  |
| On1ccccc1=S |  | 10.2 µM (active) |
| CCOCCOCCOCCO | inactive |  |
| Cn1cnc([N+](=O)[O-])c1Sc1ncnc2nc[nH]c12 | inactive |  |
| Nc1nc2ncc(CNc3ccc(C(=O)N[C@@H](CCC(=O)O)C(=O)O)cc3)nc2c(=O)[nH]1 | inactive |  |
| Nc1cccc(N)c1 | inactive |  |
| CCc1cc(SCc2sc(-c3ccc(C(F)(F)F)cc3)nc2CN2CCN(c3ccc(OC)cc3)CC2)ccc1OCC(=O)O |  | 20.2 µM (active) |
